Reference: PubChem BioAssay (NCATS)
Records with an inconclusive call do not appear. A call without a number means that no potency is given here. Unmarked numbers belong to inactive results. The source made the active and inactive calls. Calls follow the shape of the dose curve; as a rule, active = well fitted cell-killing curve with a large enough effect; inconclusive = small, poorly fitted or top-dose-only effect, or effect the other way; inactive = flat fitted curve, though single readings scatter. Where a SMILES comes first, the peptide text is derived from it. [ ]: non-standard residue; d: D form. ξ: configuration not given here. ξPhe(βξ-Me) = CC(c1ccccc1)C(N)C(=O)O; GABA = NCCCC(=O)O

These compounds were tested on C33A (assay: Primary qHTS to identify gynecologic anti-cancer compounds using libraries of approved drugs and bioactive compounds (AID 1345084; also: nearly all actives have a fitted effect of over 55% in size)). Conditions: Gynecologic cancer cell panel viability, ATPlite luminescence, 48 h; series mostly up to 57.5 µM.
Summary of the method: (§1)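 In this quantitative HTS, cell killing is estimated from loss of ATP-dependent luciferase light. Cells see five compound concentrations over a 48 h exposure.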
Potency is read from the fitted curve at half-maximal effect.

Row | Compound | Potency
1 | Cc1ccc(C(=O)Nc2ccc(Oc3cc4cnn(C)c4cc3-c3cn[nH]c3)c(F)c2)c(=O)n1-c1ccc(F)cc1 | inactive
2 | CC(C)=CCC/C(C)=C/CC/C(C)=C/CC[C@]1(C)CCc2cc(O)cc(C)c2O1 | inactive
3 | CC(=O)N1c2ccccc2C2(O)CC3C(=O)NC(CC(C)C)C(=O)N3C12 (centres undefined) | inactive
4 | CCCCS(=O)(=O)Nc1ncnc(OCCOc2ncc(Br)cn2)c1-c1ccc(Br)cc1 | inactive
5 | C[C@@H]1O[C@@H](OC[C@H]2O[C@@H](OCCc3ccccc3)[C@H](O)[C@@H](O)[C@@H]2O)[C@H](O)[C@H](O)[C@H]1O | inactive
6 | CCN[C@@H]1C[C@H](N)[C@@H](O[C@H]2OC(CN)=CC[C@H]2N)[C@H](O)[C@H]1O[C@H]1OC[C@](C)(O)[C@H](NC)[C@H]1O | inactive
7 | CC(CO[C@@H]1O[C@H](COC(=O)/C=C/c2ccc(O)c(O)c2)[C@@H](O)[C@H](O)[C@H]1O)C1(O)COC(=O)C1 (some centres undefined) | inactive
8 | Oc1ccc([C@H]2COc3cc(O)ccc3C2)cc1 | inactive
9 | Cc1nnc(C(C)C)n1C1CC2CCC(C1)N2CCC(NC(=O)C1CCC(F)(F)CC1)c1ccccc1 (centres undefined) | inactive
10 | CC1(C)CCC[C@@]2(C)[C@H]1[C@H](O)C=C1COC(=O)[C@@]12O | inactive
11 | O=C1[C@H](O[C@@H]2O[C@H](CO)[C@@H](O)[C@H](O)[C@H]2O)Oc2ccccc2N1O | inactive
12 | COC(=O)[C@H](OC(C)=O)[C@H]1C(C)(C)C(=O)[C@H]2CC3=C4CC(=O)O[C@@H](c5ccoc5)[C@]4(C)CCC3[C@@]1(C)C2=O (some centres undefined) | inactive
13 | CCCCN(CCCC)C(=O)CN1C[C@H](c2ccc3c(c2)OCO3)[C@@H](C(=O)O)[C@@H]1c1ccc(OC)cc1 | inactive
14 | C=C[C@](C)(CC/C=C(\C)C(=O)O)O[C@@H]1OC[C@H](O)[C@H](O)[C@H]1O | inactive
15 | COC(=O)C1=CO[C@@H](O[C@@H]2O[C@H](CO)[C@@H](O)[C@H](O)[C@H]2O)[C@@H]2[C@@H](C(=O)OC)[C@@H](O)C(O)[C@H]12 (some centres undefined) | inactive
16 | O=C(O)Cc1nn(Cc2nc3cc(C(F)(F)F)ccc3s2)c(=O)c2nccnc12 | inactive

The compounds below were run on CAOV3 in the same assay as above. Conditions: Gynecologic cancer cell panel viability, ATPlite luminescence, 48 h; series mostly up to 57.5 µM.
Summary of the method: as §1

Row | Compound | Potency | activity change, negative = cytotoxicity
17 | CC(C)C(=O)O[C@@H]1[C@@H](O)[C@@H](O[C@H]2O[C@H](CO)[C@@H](O)[C@H](O)[C@H]2O)O[C@H](CO)[C@H]1O | inactive | 
18 | C=C(C(=O)O)[C@@H]1CC=C2CCC[C@H](C)[C@@]2(C)C1 | inactive | 
19 | CC1(C)CC[C@]2(C(=O)O)CC[C@]3(C)C(=CCC4[C@@]5(C)CCC(O[C@@H]6OC[C@H](O)[C@H](O)[C@H]6O[C@@H]6O[C@H](CO)[C@@H](O)[C@H](O)[C@H]6O)[C@@](C)(CO)C5CC[C@]43C)[C@@H]2C1 (some centres undefined) | inactive | 
20 | CNc1nc(Nc2cnn([C@H]3CCN(C4COC4)C[C@@H]3F)c2Cl)ncc1C(F)(F)F | inactive | 
21 | CCCCNC(=O)[C@@H]1Cc2ccccc2N1C(=O)[C@@H](N)CC | inactive | 
22 | Cc1coc2c1CC1OC1(C)CCC1OC1(C)C2 (centres undefined) | inactive | 
23 | COC(=O)C1C(CC(C)=O)C=CC(O)C12Oc1cc(C)cc(O)c1C2=O (centres undefined) | inactive | 
24 | CCOC(=O)[C@H]1O[C@@H]1C(=O)N[C@@H](CC(C)C)C(=O)NCCC(C)C | inactive | 
25 | C=C1CCC2C(C)(C)C(O)CCC2(C)C1CCC(C)CCOC(=O)CCC(=O)O (centres undefined) | inactive | 
26 | CC1CCC2(C(=O)OC3OC(CO)C(O)C(O)C3O)CCC3(C(=O)O)C(=CCC4C5(C)CCC(OC6OC(C)C(O)C(O)C6O)C(C)(C)C5CCC43C)C2C1C (centres undefined) | inactive | 
27 | COC1CC(=O)C23C(=O)NC(CC(C)C)C2C(C)C(C)=CC3/C=C(\C)CCC1O (centres undefined) | inactive | 
28 | C[C@@H]1O[C@@H](O[C@H]2[C@H](OC(=O)[C@]34CCC(C)(C)C[C@H]3C3=CCC5[C@@]6(C)C[C@H](O)[C@H](O[C@@H]7O[C@H](CO[C@@H]8OC[C@H](O)[C@H](O)[C@H]8O)[C@@H](O)[C@H](O)[C@H]7O)C(C)(C)C6CC[C@@]5(C)[C@]3(C)C[C@H]4O)OC[C@@H](O)[C@@H]2O)[C@H](O)[C@H](O[C@@H]2OC[C@](O)(CO)[C@H]2O)[C@H]1O[C@@H]1OC[C@H](O)[C@H](O[C@@H]2OC[C@@H](O)[C@H](O)[C@H]2O)[C@H]1O (some centres undefined) |  | 12.2% [at 6.55 µM]
29 | COc1cc(C)c(C(=O)O[C@H]2[C@@H](O)[C@H](n3ccc(=O)[nH]c3=O)O[C@@H]2CO)c(OC)c1 | inactive | 
30 | CC(C)CC1NC(=O)C(C(C)c2ccccc2)NC(=O)C(C(C)C)NC(=O)C(C)NC(=O)CCCNC(=O)C(Cc2c[nH]c3ccccc23)NC(=O)C(C)NC1=O (stereo not drawn) (cyclo([GABA]AV[ξPhe(βξ-Me)]LAW); configuration not given here) | inactive | 
31 | CC(C)Nc1cc(-c2c[nH]c(C(=O)N[C@H](CO)c3cccc(Cl)c3)c2)c(Cl)cn1 | inactive | 
32 | COc1cc(N2CCC(O)CC2)ccc1Nc1cc(Nc2ccccc2S(=O)(=O)C(C)C)c2cc[nH]c2n1 | inactive | 
33 | O=C(O)C[C@@H](NC(=O)c1cc(-c2ccc(-c3ccncc3)cc2)cs1)c1ccccc1 | inactive | 
34 | OC[C@H]1O[C@@H](n2cnc3c2NC=NC[C@H]3O)C[C@@H]1O | inactive | 
35 | CC1(C)C[C@H]2C3=CCC4[C@@]5(C)CC[C@H](O[C@H]6O[C@H](C(=O)O)[C@@H](O)[C@H](O)[C@H]6O[C@H]6O[C@H](CO)[C@@H](O)[C@H](O)[C@H]6O[C@@H]6O[C@H](CO)[C@@H](O)[C@H](O)[C@H]6O)[C@](C)(CO)C5CC[C@@]4(C)[C@]3(C)CC[C@@]2(C)[C@H](O[C@@H]2OC[C@H](O)[C@H](OC3O[C@H](CO)[C@@H](O)[C@H](O)[C@H]3O)[C@H]2O)[C@@H]1O (some centres undefined) |  | 18.6% [at 6.55 µM]

Row | Compound | Potency | activity change, negative = cytotoxicity
36 | C[C@@H]1O[C@@H](O[C@H]2[C@H](OC(=O)[C@]34CCC(C)(C)C[C@H]3C3=CCC5[C@@]6(C)C[C@H](O)[C@H](O[C@@H]7O[C@H](CO)[C@@H](O[C@@H]8O[C@H](CO)[C@@H](O)[C@H](O)[C@H]8O)[C@H](O)[C@H]7O)[C@@](C)(CO)C6[C@H](O)C[C@@]5(C)[C@]3(C)C[C@H]4O)OC[C@H](O)[C@@H]2O)[C@H](O)[C@H](O)[C@H]1O[C@@H]1OC[C@@H](O)[C@H](O[C@@H]2OC[C@](O)(CO)[C@H]2O)[C@H]1O (some centres undefined) |  | 18.5% [at 6.55 µM]
37 | Nc1ccn([C@@H]2C(F)=C(CO)[C@@H](O)[C@H]2O)c(=O)n1 | inactive | 
38 | C[C@@H]1O[C@@H](OC[C@H]2O[C@@H](OCC3CCC4CC3C4(C)C)[C@H](O)[C@@H](O)[C@@H]2O)[C@H](O)[C@H](O)[C@H]1O (some centres undefined) | inactive | 
39 | Cc1ccc(C(=O)Nc2ccc(Oc3cc4cnn(C)c4cc3-c3cn[nH]c3)c(F)c2)c(=O)n1-c1ccc(F)cc1 | 8.91 µM (active) | 
40 | CC(C)=CCC/C(C)=C/CC/C(C)=C/CC[C@]1(C)CCc2cc(O)cc(C)c2O1 | inactive | 
41 | CC(=O)N1c2ccccc2C2(O)CC3C(=O)NC(CC(C)C)C(=O)N3C12 (centres undefined) | inactive | 
42 | CCCCS(=O)(=O)Nc1ncnc(OCCOc2ncc(Br)cn2)c1-c1ccc(Br)cc1 | inactive | 
43 | C[C@@H]1O[C@@H](OC[C@H]2O[C@@H](OCCc3ccccc3)[C@H](O)[C@@H](O)[C@@H]2O)[C@H](O)[C@H](O)[C@H]1O | inactive | 
44 | CCN[C@@H]1C[C@H](N)[C@@H](O[C@H]2OC(CN)=CC[C@H]2N)[C@H](O)[C@H]1O[C@H]1OC[C@](C)(O)[C@H](NC)[C@H]1O | inactive | 
45 | CC(CO[C@@H]1O[C@H](COC(=O)/C=C/c2ccc(O)c(O)c2)[C@@H](O)[C@H](O)[C@H]1O)C1(O)COC(=O)C1 (some centres undefined) | inactive | 
46 | Oc1ccc([C@H]2COc3cc(O)ccc3C2)cc1 | inactive | 
47 | Cc1nnc(C(C)C)n1C1CC2CCC(C1)N2CCC(NC(=O)C1CCC(F)(F)CC1)c1ccccc1 (centres undefined) | inactive | 
48 | CC1(C)CCC[C@@]2(C)[C@H]1[C@H](O)C=C1COC(=O)[C@@]12O | inactive | 
49 | O=C1[C@H](O[C@@H]2O[C@H](CO)[C@@H](O)[C@H](O)[C@H]2O)Oc2ccccc2N1O | inactive | 
50 | COC(=O)[C@H](OC(C)=O)[C@H]1C(C)(C)C(=O)[C@H]2CC3=C4CC(=O)O[C@@H](c5ccoc5)[C@]4(C)CCC3[C@@]1(C)C2=O (some centres undefined) | inactive | 
51 | CCCCN(CCCC)C(=O)CN1C[C@H](c2ccc3c(c2)OCO3)[C@@H](C(=O)O)[C@@H]1c1ccc(OC)cc1 | inactive | 
52 | C=C[C@](C)(CC/C=C(\C)C(=O)O)O[C@@H]1OC[C@H](O)[C@H](O)[C@H]1O | inactive | 
53 | COC(=O)C1=CO[C@@H](O[C@@H]2O[C@H](CO)[C@@H](O)[C@H](O)[C@H]2O)[C@@H]2[C@@H](C(=O)OC)[C@@H](O)C(O)[C@H]12 (some centres undefined) | inactive | 
54 | O=C(O)Cc1nn(Cc2nc3cc(C(F)(F)F)ccc3s2)c(=O)c2nccnc12 | inactive | 
